From PubChem BioAssay
D2 ag-1: HTS Assay for Allosteric Agonists of the Human D2 Dopamine Receptor: Primary Screen for Agonists; AID 485358, 2010; hit rate 0.53% among 340,000; D(2) dopamine receptor (Homo sapiens), P14416; activation, % at 2 µM; HEK293 T-REx D2 cells, calcium flux agonist mode;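 active means activation over 3 SD above normal in the single-dose calcium agonist read, cut at about 30% in these data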
Target sequence (P14416 whole entry, looked up): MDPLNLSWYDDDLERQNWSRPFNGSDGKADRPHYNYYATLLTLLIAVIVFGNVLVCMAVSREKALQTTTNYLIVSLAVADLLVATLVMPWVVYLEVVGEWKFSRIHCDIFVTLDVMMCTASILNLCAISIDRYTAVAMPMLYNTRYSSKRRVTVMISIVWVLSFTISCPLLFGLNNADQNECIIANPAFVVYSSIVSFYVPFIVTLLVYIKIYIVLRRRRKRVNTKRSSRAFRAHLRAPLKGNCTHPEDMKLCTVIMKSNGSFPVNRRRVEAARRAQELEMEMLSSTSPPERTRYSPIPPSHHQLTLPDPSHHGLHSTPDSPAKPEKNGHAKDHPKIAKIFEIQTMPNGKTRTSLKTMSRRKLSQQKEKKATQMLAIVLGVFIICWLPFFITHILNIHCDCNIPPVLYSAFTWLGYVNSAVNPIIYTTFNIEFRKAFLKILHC
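In this primary screen, compounds producing a positive calcium signal within 180 s of addition to tetracycline-induced, force-coupled HEK293 Trex D2 cells are flagged; cells are dye-loaded with a no-wash calcium kit beforehand.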
D2 PAM-1: HTS Assay for Positive Allosteric Modulators of the Human D2 Dopamine Receptor: Primary Screen for Potentiators; AID 485347, 2010; potentiation, % at 10 µM; hit rate 0.34% among 340,000; HEK293 T-REx D2, calcium flux, EC20 dopamine potentiation;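 active means potentiation over 3 SD above the plate norm, cut at about 30% in these data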
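Cells plated with tetracycline inducer and held overnight at 30 C; calcium dye loaded 30–90 min at room temperature; baseline taken, compound added and read 180 s; EC20 dopamine then added and read 180 s.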
D2 ag-2: Beta-Arrestin HTS for Positive Allosteric Modulators of the Human D2 Dopamine Receptor: Agonists; hit rate 0.084% among 360,000; DiscoveRx PathHunter D2 beta-arrestin, luminescence, 90 min; 100% = 57 uM dopamine signal; activation, % (concentration not given with the values); AID 624465, 2012; in the data active means activation above about 40%
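Agonist mode: compounds alone added to overnight-plated D2 PathHunter cells for 90 min at 37 C, with 57 uM final dopamine (EC100) defining full response. Beta-arrestin recruitment detected by chemiluminescent reagent, read after 1 h at ambient temperature.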
D2 antag: HTS Assay for Allosteric Antagonists of the Human D2 Dopamine Receptor: Primary Screen for Antagonists; D(2) dopamine receptor (Homo sapiens), P14416; HEK293 TREx D2 cells, calcium flux, dopamine EC80; inhibition, % at 10 µM; hit rate 2% among 340,000; AID 485344, 2010; in the data active means inhibition above about 30%; inactive means below that, where a call was filed
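Antagonism is scored as inhibition of an EC80 dopamine-evoked calcium signal in a force-coupled, tetracycline-inducible HEK293 T-REx D2 line, with compound present 180 s before agonist.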
D2 PAM-2: Beta-Arrestin HTS for Positive Allosteric Modulators of the Human D2 Dopamine Receptor: Potentiators | D(2) dopamine receptor (Homo sapiens), P14416 | DiscoveRx D2 beta-arrestin cells, luminescence, 90 min; 100% = 57 uM dopamine signal | potentiation, % (test concentration not listed) | hit rate 0.23% among 360,000 | AID 624464, 2012; in the data active means potentiation above about 50%
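PathHunter D2 cells, attached overnight at 37 deg C, received compound in DMSO plus dopamine at EC20 (50 nM final) for 90 min at 37 deg C. Beta-arrestin recruitment was read as luminescence after 1 h with detection reagent at ambient temperature.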
Of the large screens only hits and unclear results are named; the others gave an inactive call. Most compounds without a hit are left out; they make up all but 2.4% or so of the library.

COc1cc(OC)c(NC(=O)C(c2ccccc2)N2Cc3ccccc3C2=O)cc1Cl (stereo not drawn)	none (no result: D2 ag-2, D2 antag, D2 PAM-2)
O=C(NCCOc1ccccc1)c1ccc2c(c1)S(=O)(=O)c1cc(Cl)ccc1C2=O	D2 PAM-2 72.9 (no result: D2 ag-1, D2 PAM-1, D2 antag)
CN1CCC(N(C)C(=O)COc2ccccc2Cl)CC1	D2 antag 31
O=C(C[n+]1ccccc1)N/N=C/c1cc(Br)ccc1O	D2 antag 36.4
O=C(Nc1nncs1)c1ccc(Br)c(S(=O)(=O)N2CCCC2)c1	D2 antag 56
COC(=O)c1ccccc1NS(=O)(=O)c1ccc(F)cc1	D2 PAM-1 43.8, D2 antag 32.1
COc1ccc(NCC(=O)N/N=C/c2c(C)nn(Cc3ccccc3)c2Cl)cc1	D2 antag 31
Cc1ccc(-c2c(CN3CCN(c4cccc(C(F)(F)F)c4)CC3)csc2C)cc1	none (no result: D2 ag-2, D2 antag, D2 PAM-2)
C=CCNC(=O)CC(=O)N/N=C/c1ccc(C(=O)OC)cc1	D2 antag 33.4
CCOC(=O)C1(Cc2ccccc2)CCN(Cc2cnn(CC)c2)CC1	none
CCCN(CCC)c1cc(C)nc2nc(-c3ccc(C(C)(C)C)cc3)nn12	none (no result: D2 ag-1, D2 ag-2, D2 antag, D2 PAM-2)
COc1ccc(NC(=O)CSc2nc(O)c(C/C=C/c3ccccc3)c(=O)[nH]2)cc1	none (no result: D2 ag-2, D2 antag, D2 PAM-2)
COCCn1c(SCC(=O)NC(C)c2ccc(F)cc2)nc2ccccc21 (stereo not drawn)	D2 PAM-1 33.9
CCOC(=O)c1cccc(NC(=O)C2CCN(S(=O)(=O)c3c(C)noc3/C=C/c3ccc(C)cc3)CC2)c1	none (no result: D2 ag-2, D2 antag, D2 PAM-2)
COc1cc(NC(=O)c2cccc3c(-c4cccnc4)coc23)cc(OC)c1OC	D2 ag-2 44 (no result: D2 ag-1, D2 PAM-1, D2 antag)
O=C(CN1CCC(NC(=O)c2ccco2)CC1)Nc1ccccc1C(F)(F)F	D2 antag 50
C/C=C(/C)C(=O)OC1CC(C)(C)C[C@H]2C3=CC[C@@H]4[C@@]5(C)CCC(O[C@@H]6O[C@@H](C(=O)O)[C@@H](O)C(O[C@@H]7OC[C@H](O)[C@@H](O)[C@@H]7O[C@@H]7OC(CO)C(O)[C@@H](O)[C@@H]7O)C6O[C@@H]6OC(CO)C(O)C(O)C6O)[C@@](C)(CO)[C@@H]5CC[C@]4(C)[C@]3(C)CC(O)[C@@]12CO (stereo partly drawn)	none (no result: D2 ag-1, D2 PAM-1, D2 antag)
O=S(=O)(Cc1ccc(Cl)cc1)c1ccccc1-c1nnc(-c2ccccc2)o1	D2 antag 55
COc1ccc(Cl)cc1NC(=O)CSc1nnc(COc2ccccc2)n1C	D2 antag 42.8
CC(C)N(c1ccccc1)c1ccc(NC(=O)COC(=O)CCN2C(=O)c3cccc([N+](=O)[O-])c3C2=O)cc1	D2 ag-2 inconclusive, D2 PAM-2 61
COc1cc(-c2csc(C)n2)ccc1O	none
CC(=O)c1ccc(NC(=O)C2CCC(CNS(=O)(=O)c3cccc4nsnc34)CC2)cc1 (stereo not drawn)	none (no result: D2 ag-1, D2 ag-2, D2 antag, D2 PAM-2)
O=C(Nc1ncccn1)c1cc([N+](=O)[O-])cc([N+](=O)[O-])c1	D2 PAM-2 54
Cc1nnc(SC(C)C(=O)Nc2ccc3ccccc3c2)[nH]c1=O (stereo not drawn)	none (no result: D2 PAM-1)
FC(F)(F)c1ccccc1/C=N/N1CCN(Cc2ccccc2)CC1	D2 antag 30
Cc1nnc(N2C(=O)c3cccc4c([N+](=O)[O-])ccc(c34)C2=O)s1	D2 PAM-2 61.8
Cc1cccc(-c2nc3cc(NC(=O)COc4ccccc4F)ccc3o2)c1	none (no result: D2 ag-2, D2 antag, D2 PAM-2)
CCc1ccc(C(=O)CSc2nc(-c3ccccc3)nc3c2CCCC3)cc1	none (no result: D2 ag-2, D2 antag, D2 PAM-2)
CCOc1ccc(C2CC(=O)c3c([nH]c(C(=O)OCC4CCCCC4)c3C)C2)cc1 (stereo not drawn)	none (no result: D2 ag-2, D2 antag, D2 PAM-2)
OC(COc1ccc2c(c1)OCO2)CN1CCc2ccccc2C1 (stereo not drawn)	D2 antag 42
CCCc1cnc2c(c1SCC(=O)Nc1ccc([N+](=O)[O-])cc1)c(=O)n(C)c(=O)n2C	none (no result: D2 ag-2, D2 antag, D2 PAM-2)
CC(C)CC(=O)Nc1ccc2nc(SCC(=O)N3CCc4ccccc43)sc2c1	none (no result: D2 ag-2, D2 antag, D2 PAM-2)
COc1ccc(-c2nc(CSCC(=O)N3CCN(C)CC3)c(C)o2)cc1OC	D2 antag 40
COc1ccc(CCNC(=O)c2cc3n(n2)CCCN(Cc2ccc(C)cc2)C3=O)cc1OC	none (no result: D2 ag-2, D2 antag, D2 PAM-2)
CCN=C1S/C(=C\c2ccc(N3CCOCC3)cc2C)C(=O)N1CC	none
COc1cccc(OC)c1OCCCCN1CCC(Cc2ccccc2)CC1	D2 antag 76
COC(=O)C1=C(C(=O)OC)[C@@H]2N(C)c3ccc(OC)cc3[C@@]23C[C@@H](C(=O)OC)N(S(=O)(=O)c2ccc([N+](=O)[O-])cc2)C3=N1	D2 ag-2 inconclusive
Cc1cc(C)cc(NC(=O)C2CCN(S(=O)(=O)c3cn(C)cn3)CC2)c1	none (no result: D2 ag-2, D2 antag, D2 PAM-2)
